Hit rate of the full screen: of about 360,000 compounds, about 3,600 (1%) were called active. What follows is part of a selection rich in actives, with near analogues and random picks from the rest. Unmarked numbers belong to inactive results.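 How the source made its calls: active means compounds whose plate-normalised and pattern-corrected inhibition of the luciferase reporter signal at the single screening dose is 50% or more; inactive means the rest.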
Experiment: TROY pathway blockers in reporter cells – Q293 LMP1-TROYcd cells, NF-kB luciferase, uHTS, primary screen (AID 1347056)
Settings: 4 h, at 10 µM, stronger effect = higher value

Row | SMILES | inhibition
1 | Cc1cccc(/C(N)=N/OC(=O)c2ccccc2Cl)c1 | 3.79%
2 | O=C(N[C@@H](Cc1c[nH]c2ccccc12)C(=O)O)OCC1c2ccccc2-c2ccccc21 | -9.94%
3 | COC(=O)CCNc1ccc2c(c1)OCCO2 | 78.2% (active)
4 | O=C(CN(Cc1ccccc1)C(=O)CCC(=O)Nc1ccccn1)NCCc1ccccc1 | -13.3%
5 | O=C(Nc1cc(S(=O)(=O)N2CCOCC2)ccc1OCC(F)(F)F)c1ccc(N2CCCC2=O)cc1 | 1.27%
6 | COC(=O)c1cc2c(ccn2C)n1C | 0.05%
7 | CC(C)c1ccc2c(c1)c(SC(C)(C)C)c(CC(C)(C)C(=O)O)n2Cc1ccc(Cl)cc1 | 65.6% (active)
8 | Cc1ccc(S(=O)(=O)N(C)c2nc3ccccc3n3c(C(C)C)nnc23)cc1 | 6.76%
9 | CCOC(=O)/C(=C\c1ccc([N+](=O)[O-])cc1)C(=O)c1cc(C(C)=O)c(Nc2ccccc2)s1 | 1.46%
10 | Cc1ccccc1C(=O)Nc1cccc(-c2nnc(SCC(=O)O)n2C)c1 | 18.5%
11 | CC(OC(=O)c1ccccc1NCCO)C(=O)Nc1ccnn1C(C)C (stereo unspecified) | 4.88%
12 | O=C1/C(=C\c2ccc([N+](=O)[O-])cc2)CS(=O)(=O)C/C1=C/c1ccc([N+](=O)[O-])cc1 | 75% (active)
13 | CC(C)(C)c1ccc(Oc2ccc(N)cc2)cc1 | 86.2% (active)
14 | CCCCSc1nnc2c(n1)OC=Nc1ccccc1-2 | -39.1%
15 | Cc1ccc(C(=O)Nc2ccc3c(c2)OCCO3)cc1S(=O)(=O)N1CCOCC1 | -52%
16 | COc1cc2c(cc1OC)C(=O)NCC(C)(C)O2 | 32.5%
17 | COc1ccc(-c2nc(-c3ccccc3)no2)c(OC)c1 | 72.5% (active)
18 | CC1O[C@@H](OC2C(O)C(C)O[C@H](OC(=O)[C@]34CCC(C)(C)C[C@H]3C3=CCC5[C@@]6(C)CC(O)C(O[C@@H]7OC(CO)C(O)[C@@H](O)[C@@H]7O)[C@@](C)(C(=O)O)C6CC[C@@]5(C)[C@]3(CO)CC4)C2O[C@H]2OC(C)[C@@H](O[C@@H]3OCC(O[C@@H]4OC(CO)C(O)[C@H](O)C4O)[C@@H](O)[C@@H]3O)[C@H](O)C2O)C(O)C(O)C1O (stereo partly specified) | 5%
19 | CN(C)/C=C(\C#N)C(=O)c1cccnc1Oc1ccc(F)cc1F | -7.14%
20 | O=C(COc1ccc([N+](=O)[O-])cc1)Nc1cccc(C(=O)Nc2ccccc2C(=O)O)c1 | 13.9%
21 | CC(CNc1ccc([N+](=O)[O-])c2cccnc12)Nc1c([N+](=O)[O-])cc(C(F)(F)F)cc1[N+](=O)[O-] (stereo unspecified) | 9.66%
22 | COCCCNC(=O)C1CCC(CNS(=O)(=O)c2ccc(OC)cc2)CC1 (stereo unspecified) | -8.61%

Row | SMILES | inhibition
23 | COc1ccc(NC(=O)CCCNC(=O)Cn2cnc3sc4c(c3c2=O)CCCC4)cc1OC | -6.14%
24 | O=C(CCNC(=O)Cn1ccc2ccccc2c1=O)NCCC1=CCCCC1 | 7.75%
25 | O=C(Cc1ccccc1)N1CCN(S(=O)(=O)c2ccc([N+](=O)[O-])cc2)CC1 | -0.47%
26 | FC(F)(F)COc1nc(N2CCCCC2)nc(N2CCNCC2)n1 | -47.4%
27 | CC(=O)Nc1ccc(/C(C)=N/NC(=O)CN(c2ccccc2Br)S(C)(=O)=O)cc1 | 8.85%
28 | C=CCC(NCc1ccco1)c1ccc(OC)cc1 (stereo unspecified) | 14.2%
29 | Cc1cccc(CNS(=O)(=O)c2ccc(-c3cnc(C4CC4)o3)cc2)c1 | 15.4%
30 | CC(C)n1cnc2c(Nc3cccc(Cl)c3)nc(N(CCO)CCCO)nc21 | 50.8% (active)
31 | O=C(O)CSCC(=O)Nc1ccc(C(F)(F)F)cc1 | 5.82%
32 | CCC[C@H]1CCCC/C=C\CCCC(=O)OCCN1C(=O)OC(C)(C)C | 12.2%
33 | O=C(O)C1=C[C@H](c2cccs2)C[C@H](OCCCCO)O1 | -7.03%
34 | Cc1cccc(NC(=O)Cn2cc(C(=O)c3ccco3)c3ccccc32)c1 | 8.41%
35 | COc1ccc(S(=O)(=O)N2CCN(C)CC2)c(C)c1 | -7.28%
36 | O=C(CSc1ncnc2scc(-c3ccccc3)c12)NCc1ccc2c(c1)OCO2 | 22.3%
37 | O=C1c2ccccc2C2=Nc3ccccc3SC(c3ccccc3F)C12 (stereo unspecified) | 63.5% (active)
38 | COC(=O)c1cc(OC)c(OC)cc1NC(=O)CSc1ccc(C)cc1 | 21.1%
39 | C=CCC[C@@H](Cc1ccc(F)cc1)C(=O)O[C@H](CNC(=O)[C@H](CC=C)CC(=O)N(CCO)Cc1ccccc1)c1ccccc1 | 46.6%
40 | COc1cccc(-c2cc3nc(NCc4ccccc4OC)n(C)c(=O)c3s2)c1 | -20.1%
41 | CCn1c(Cc2ccc(OC)cc2)nnc1SCC(=O)Nc1ccc(N2CCOCC2)cc1 | 4.48%
42 | OCc1nc(CO)n(Cc2ccccc2)n1 | 11.6%
43 | CN(C)/C=C/C(=O)c1cnc2sccn2c1=O | 11.6%
44 | CCC1Oc2ccccc2N(CC(=O)NCCCN2CCN(CC)CC2)C1=O (stereo unspecified) | 1.63%

Row | SMILES | inhibition
45 | CC(=O)c1ccc(S(=O)(=O)NCCC(=O)N2CCN(c3ccccn3)CC2)cc1 | 0.71%
46 | O=C(Nc1sc2c(c1-c1nc3ccccc3[nH]1)CCCC2)C1CC1 | -11.2%
47 | CCOc1ccc(/C=C(/NC(=O)c2ccccc2)C(=O)NCCC(=O)O)cc1 | 4.42%
48 | O=C(O)CCCC(=O)Nc1ccccc1-n1ccnc1 | 13%
49 | Cn1c(-c2ccc(F)cc2)cc2onc(-c3ccccc3Cl)c2c1=O | 6.78%
50 | [O-][n+]1c2c(nn1-c1ccc(Cl)c(Cl)c1)-c1nonc1CC2 | 10.8%
51 | NC1=CC(=O)C(=O)c2cccnc21 | -15.9%
52 | CCCCOc1ccc(CON(C(C)=O)C(C)=O)cc1Cl | -35.4%
53 | O=C(Oc1ccc(-c2nc(-c3ccccn3)no2)cc1)c1ccccc1 | 60% (active)
54 | C[C@H]1CC[C@]2(O[C@@H](CCO)C[C@@H](O)[C@@H]2O)O1 | 80.2% (active)
55 | CC1(C)CC(N2CCN(C(c3ccccc3)c3ccccc3)CC2)=CC(=[N+]2CCCCC2)C1 | 58.6% (active)
56 | COc1cccc(NC(=O)Nc2ccc(F)cc2)c1 | -52.4%
57 | COc1ccccc1-c1oc2ccccc2c1C#CCCCCO | 2.78%
58 | C/C(CC(=O)NCc1ccc(Cl)cc1)=N\NC(=O)COc1ccc(C)cc1Br | -10.5%
59 | O=C(NCc1nnc(SCC(=O)N2CCC(Cc3ccccc3)CC2)o1)c1ccco1 | 3.48%
60 | CC12CCC(=O)C=C1CCC1C2C(O)CC2(C)C1CCC2(O)C(O)CO (stereo unspecified) | 1.9%
61 | N#CC(C(N)=O)=C1CCC2(CC1)OCCCCO2 | -8.85%
62 | Cc1ccc(C)c(Cn2nnc3c(=O)[nH]c(C(=O)Nc4ccc(F)cc4)nc32)c1 | 30.7%
63 | CCN(CC)CCNC(=O)c1sc2ncn(CC(=O)Nc3ccc(C)c(Cl)c3)c(=O)c2c1C | 6.8%
64 | CCCc1ccc(-c2c(C)sc(NC(=O)c3ccnn3C)c2C#N)cc1 | 61.4% (active)
65 | COc1ccc(-c2nn(-c3ccccc3)cc2CN2CCCO2)c(F)c1 | -17.1%
66 | CCCCC(NS(=O)(=O)c1ccc(C)cc1)C(=O)Oc1ccc2c3c(c(=O)oc2c1)CCC3 (stereo unspecified) | 69.9% (active)

Row | SMILES | inhibition
67 | CC1(Cc2ccccc2C#N)C(=O)Nc2ccc(-c3ccc4[nH]ccc4c3)cc21 (stereo unspecified) | 24.8%
68 | Cc1ccc(C(=O)O/N=C(\N)c2ccccn2)cc1Cl | 72.9% (active)
69 | Cc1ccc2c(C)c(C(=O)N(C)CCC3CCCCO3)oc2c1C (stereo unspecified) | -35.3%
70 | CC1CN(C(=S)SCC(=O)c2ccccc2)CC(C)O1 (stereo unspecified) | -38.2%
71 | COc1ccc(-c2noc(CNC(=O)C(C)Oc3ccccc3)n2)cc1 (stereo unspecified) | -22.8%
72 | Fc1ccc2nc(-c3ccccc3)nc(SCc3nnc(-c4ccccc4)o3)c2c1 | -9.52%
73 | Cc1sc(NC(=O)C2=COCCO2)c(C#N)c1C | -29.2%
74 | C[C@@H]1CC[C@]2(O[C@@H](CCO)C[C@H](O)[C@H]2O)O1 | 0.26%
75 | COc1cc2c(cc1OC)C(C)N(S(=O)(=O)c1cnc(Cl)c(Cl)c1)CC2 (stereo unspecified) | 62.8% (active)
76 | CC(C)COC(=O)C1C2C=CC3(CN(C(C)c4ccc(Br)cc4)C(=O)C13)O2 (stereo unspecified) | -13.1%
77 | COc1cccc(/C=C(/CC(=O)Nc2ccc(N3CCOCC3)cc2)c2nc3ccccc3s2)c1 | 54.8% (active)
78 | O=C(COC(=O)c1ccccc1)c1ccc2c(c1)OCCO2 | 80.8% (active)
79 | CCc1nc2ccc(C(=O)N3CCN(S(=O)(=O)CC)CC3)cn2c1N(C=O)CCC(C)C | 0.5%
80 | O=C(C1CCC1)N1CCN(S(=O)(=O)c2ccc([N+](=O)[O-])cc2)CC1 | -10.9%
81 | COc1ccc(-c2oc(/N=C/N3CCCC3)c(C#N)c2-c2ccc(OC)cc2)cc1 | -5.76%
82 | Cc1ccccc1-n1nc(C)c2c1N=C1C(Cl)=CC(Cl)=CN1C2c1ccc(C(=O)O)cc1 (stereo unspecified) | 1.29%
83 | Cc1ccnc(NC(=O)CCNS(=O)(=O)c2ccc(C)c(C)c2)c1 | 29.5%
84 | CCOC(=O)c1c(C)oc2cc(Sc3ccccc3)c(O)c(O)c12 | -45.5%
85 | CC(=O)Nc1ccc(S(=O)(=O)NC2Cc3ccccc3C2)cc1 | -3.14%
86 | COc1ccc(NC(=S)SC)cc1OC | 55.6% (active)

— PubChem BioAssay AID1347056 (Sanford-Burnham Center for Chemical Genomics, 2019)
